Data published in PubChem BioAssay AID1159580 (chemical genetic matrix, 2015).
In all, about 5,500 compounds went through this assay and about 2,000 (36%) were called active. Inconclusive results (about 18%) are left out. No stated cut-off is given here; in the data, active means normalized growth mostly below about 0.91 (no sharp cut-off); inconclusive means no clear call, values can overlap the other calls; inactive means mostly above about 0.92. This is one part of the list.

Assay: chemical genetic growth profiling, strain panel (AID 1159580);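 further: tested at 20 µM; growth read once vehicle control cultures reached saturation at 30 °C; 1 = growth at the plate median or of vehicle wells; lower values mean less growth of the strain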
Conditions: growth OD

Measured: normalized growth

Clc1ccc(COC(Cn2ccnc2)c2ccc(Cl)cc2Cl)cc1 (stereo unspecified)
active: S. cerevisiae deletion strains, locus YJR066W, strain TOR1, active compounds read low 0.00125 | S. cerevisiae deletion strains, locus YJR075W, strain HOC1, active compounds read low 0.0611 | S. cerevisiae deletion strains, locus YKL009W, strain mrt4, active compounds read low 0.0921 | S. cerevisiae deletion strains, locus YKL068W, active compounds read low 0.0732 | S. cerevisiae deletion strains, locus YKL085W, strain MDH1 (second series), active compounds read low 0.0674 | S. cerevisiae deletion strains, locus YKL085W, strain MDH1, active compounds read low 0.0674 | S. cerevisiae deletion strains, locus YKL160W, strain elf1, active compounds read low 0.0682 | S. cerevisiae deletion strains, locus YKL190W, strain CNB1, active compounds read low 0.0459 | S. cerevisiae deletion strains, locus YKR001C, strain vps1, active compounds read low 0.0628 | S. cerevisiae deletion strains, locus YKR026C, strain gcn3, active compounds read low 0.0617 | S. cerevisiae deletion strains, locus YKR091W, strain srl3, active compounds read low 0.0578 | S. cerevisiae deletion strains, locus YLL001W, strain dnm1, active compounds read low 0.0616 | S. cerevisiae deletion strains, locus YLL026W, active compounds read low 0.0557 | S. cerevisiae deletion strains, locus YLL041C, strain sdh2, active compounds read low 0.0556 | S. cerevisiae deletion strains, locus YLR027C, strain aat2, active compounds read low 0.0535 | S. cerevisiae deletion strains, locus YLR039C, strain RIC1, active compounds read low 0.0808 | S. cerevisiae deletion strains, locus YLR058C, strain SHM2, active compounds read low 0.0475 | S. cerevisiae deletion strains, locus YLR102C, strain apc9, active compounds read low 0.0627 | S. cerevisiae deletion strains, locus YLR113W, strain HOG1, active compounds read low 0.128 | S. cerevisiae deletion strains, locus YLR221C, strain rsa3, active compounds read low 0.0566 | S. cerevisiae deletion strains, locus YLR258W, strain gsy2, active compounds read low 0.0569 | S. cerevisiae deletion strains, locus YLR262C, strain YPT6 (second series), active compounds read low 0.0789 | S. cerevisiae deletion strains, locus YLR262C, strain YPT6, active compounds read low 0.112 | S. cerevisiae deletion strains, locus YLR268W, strain sec22, active compounds read low 0.0635 | S. cerevisiae deletion strains, locus YLR320W, strain mms22, active compounds read low 0.139 | S. cerevisiae deletion strains, locus YLR330W, strain CHS5, active compounds read low 0.0517 | S. cerevisiae deletion strains, locus YLR342W, strain FKS1 (second series), active compounds read low 0.0624 | S. cerevisiae deletion strains, locus YLR342W, strain FKS1, active compounds read low 0.0696 | S. cerevisiae deletion strains, locus YLR357W, strain rsc2, active compounds read low 0.121 | S. cerevisiae deletion strains, locus YLR370C, strain arc18, active compounds read low 0.0609 | S. cerevisiae deletion strains, locus YLR371W, strain rom2, active compounds read low 0.0612 | S. cerevisiae deletion strains, locus YLR384C, strain iki3, active compounds read low 0.0595 | S. cerevisiae deletion strains, locus YLR418C, strain cdc73, active compounds read low 0.089 | S. cerevisiae deletion strains, locus YML016C, strain PPZ1, active compounds read low 0.046 | S. cerevisiae deletion strains, locus YML032C, strain rad52, active compounds read low 0.0629 | S. cerevisiae deletion strains, locus YML120C, strain ndi1, active compounds read low 0.0559 | S. cerevisiae deletion strains, locus YML124C, strain tub3, active compounds read low 0.06 | S. cerevisiae deletion strains, locus YMR058W, strain fet3, active compounds read low 0.0614 | S. cerevisiae deletion strains, locus YMR078C, strain ctf18, active compounds read low 0.0711 | S. cerevisiae deletion strains, locus YMR125W, strain sto1, active compounds read low 0.0771 | S. cerevisiae deletion strains, locus YMR129W, active compounds read low 0.0559 | S. cerevisiae deletion strains, locus YMR205C, strain PFK2, active compounds read low 0.0917 | S. cerevisiae deletion strains, locus YMR223W, strain ubp8, active compounds read low 0.0593 | S. cerevisiae deletion strains, locus YMR231W, strain pep5, active compounds read low 0.125 | S. cerevisiae deletion strains, locus YMR263W, strain SAP30, active compounds read low 0.055 | S. cerevisiae deletion strains, locus YMR307W, strain GAS1, active compounds read low 0.123 | S. cerevisiae deletion strains, locus YNL067W, strain RPL9B, active compounds read low 0.0483 | S. cerevisiae deletion strains, locus YNL071W, strain lat1, active compounds read low 0.0586 | S. cerevisiae deletion strains, locus YNL128W, strain TEP1, active compounds read low 0.0622 | S. cerevisiae deletion strains, locus YNL153C, strain GIM3, active compounds read low 0.0497 | S. cerevisiae deletion strains, locus YNL183C, strain NPR1, active compounds read low -0.00516 | S. cerevisiae deletion strains, locus YNL209W, strain ssb2, active compounds read low 0.0633 | S. cerevisiae deletion strains, locus YNL233W, strain BNI4, active compounds read low 0.0542 | S. cerevisiae deletion strains, locus YNL248C, strain rpa49, active compounds read low 0.0786 | S. cerevisiae deletion strains, locus YNL250W, strain rad50, active compounds read low 0.0799 | S. cerevisiae deletion strains, locus YNL271C, strain bni1, active compounds read low 0.0793 | S. cerevisiae deletion strains, locus YNL298W, strain CLA4, active compounds read low 0.0698 | S. cerevisiae deletion strains, locus YNL307C, strain MCK1, active compounds read low 0.0676 | S. cerevisiae deletion strains, locus YNL322C, strain KRE1 (second series), active compounds read low 0.067 | S. cerevisiae deletion strains, locus YNR049C, strain mso1, active compounds read low 0.0571 | S. cerevisiae deletion strains, locus YNR052C, strain pop2, active compounds read low 0.0609 | S. cerevisiae deletion strains, locus YOL006C, strain TOP1, active compounds read low 0.104 | S. cerevisiae deletion strains, locus YOL012C, strain htz1 0.142 | S. cerevisiae deletion strains, locus YOL147C, strain pex11, active compounds read low 0.0571 | S. cerevisiae deletion strains, locus YOR001W, strain rrp6, active compounds read low 0.0678 | S. cerevisiae deletion strains, locus YOR061W, strain CKA2, active compounds read low 0.0453 | S. cerevisiae deletion strains, locus YOR069W, strain VPS5, active compounds read low 0.0468 | S. cerevisiae deletion strains, locus YOR070C, strain gyp1, active compounds read low 0.0583 | S. cerevisiae deletion strains, locus YOR080W, strain dia2, active compounds read low 0.0655 | S. cerevisiae deletion strains, locus YOR083W, strain WHI5, active compounds read low 0.0646 | S. cerevisiae deletion strains, locus YOR106W, strain vam3, active compounds read low 0.0717 | S. cerevisiae deletion strains, locus YOR136W, strain idh2, active compounds read low 0.0693 | S. cerevisiae deletion strains, locus YOR144C, strain elg1, active compounds read low 0.0562 | S. cerevisiae deletion strains, locus YOR184W, strain ser1, active compounds read low 0.0649 | S. cerevisiae deletion strains, locus YOR231W, strain MKK1, active compounds read low 0.119 | S. cerevisiae deletion strains, locus YOR265W, strain rbl2, active compounds read low 0.0574 | S. cerevisiae deletion strains, locus YOR270C, strain vph1, active compounds read low 0.104 | S. cerevisiae deletion strains, locus YOR290C, strain snf2, active compounds read low 0.0649 | S. cerevisiae deletion strains, locus YOR316C, strain cot1, active compounds read low 0.0595 | S. cerevisiae deletion strains, locus YPL051W, strain arl3, active compounds read low 0.0626 | S. cerevisiae deletion strains, locus YPL078C, strain atp4, active compounds read low 0.0787 | S. cerevisiae deletion strains, locus YPL106C, strain sse1, active compounds read low 0.0958 | S. cerevisiae deletion strains, locus YPL240C, strain hsp82, active compounds read low 0.0557 | S. cerevisiae deletion strains, locus YPL241C, strain CIN2, active compounds read low 0.0472 | S. cerevisiae deletion strains, locus YPL256C, strain CLN2, active compounds read low 0.127 | S. cerevisiae deletion strains, locus YPR119W, strain clb2, active compounds read low 0.062 | S. cerevisiae deletion strains, locus YPR141C, strain kar3, active compounds read low 0.0789 | S. cerevisiae deletion strains, locus YPR163C, strain tif3, active compounds read low 0.0707 | S. cerevisiae deletion strains, locus YPR167C, strain met16, active compounds read low 0.0615 | S. cerevisiae deletion strains, strain wtn01, active compounds read low 0.0584 | S. cerevisiae strains, strain wild type, active compounds read low 0.0556
